The panel holds about 83,000 compounds, 20% with a hit somewhere; the sample as a whole holds those more often.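 Plates (96-well) were seeded with cells, treated with compound at one concentration, and incubated for 48 hours before percent growth was determined.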 Unmarked numbers belong to inactive results. Calls of active or inactive are those of the source. Rule for the calls: active = growth percent below 10; inactive = the rest.

Experiment in all cases: NCI-60 one-dose screen, 48 h (100 = growth as untreated, 0 = no growth, -100 = all killed)
The subject of assay [1] is SR leukemia. The note with it: 10 µM unless noted.
The subject of assay [2] is RPMI-8226 leukemia. The note with it: 10 µM unless noted.
Assay [3] deals with OVCAR-8 ovarian. The note with it: 10 µM unless noted.
Assay [4] relates to OVCAR-5 ovarian. The settings on record: 10 µM unless noted.
The subject of assay [5] is OVCAR-4 ovarian. The settings on record: 10 µM unless noted.
Assay [6] concerns SK-OV-3 ovarian. The settings on record: 10 µM unless noted.
In assay [7] the test system is IGROV1 ovarian. The settings on record: 10 µM unless noted.
Assay [8] concerns OVCAR-3 ovarian. The settings on record: 10 µM unless noted.
Assay [9] has as its system NCI/ADR-RES ovarian. The settings on record: 10 µM unless noted.
The subject of assay [10] is T-47D breast. The note with it: 10 µM unless noted.
The subject of assay [11] is MDA-MB-435 melanoma. The note with it: 10 µM unless noted.
The test system of assay [12] is SW-620 colon. The note with it: 10 µM unless noted.
For assay [13], the system named is MCF7 breast. The note with it: 10 µM unless noted.
Assay [14] deals with HCT-116 colon. The note with it: 10 µM unless noted.
For assay [15], the system named is HCC-2998 colon. The settings on record: 10 µM.
Assay [16] deals with KM12 colon. The settings on record: 10 µM unless noted.
Assay [17] deals with BT-549 breast. The settings on record: 10 µM unless noted.

Regarding `CC(C)CC(=O)Nc1n[nH]c2c1CN(C(=O)C1CCN(C)CC1)C2(C)C`, the growth in [1] is 2.42% (active); in assay [2], 3.37% (active); in assay [3], 15.4%; in assay [4], 8.63% (active); in [5], 33.5%; in [6], -1.71% (active). Moreover, the growth in assay [7] is 15.4%; in [8], 18.3%; in assay [9] it was 96.1%; in assay [10], -3% (active); in [11] it was 12%; in assay [12], 9.91% (active). The growth in [13] was 3.99% (active); in [14] it was 2.94% (active); in assay [15] it was 13.1%; in [16] it was 9.26% (active).
For the compound `Nc1ncnc2c1ccn2-c1cccc(NC(=O)c2ccc(N3CCOCC3)c(C(F)(F)F)c2)c1`, the growth in assay [1] is 51.8%; in assay [2], 4.92% (active); in assay [3], 24.8%; in [4], 72.9%; in assay [5] it was 104%; in assay [6] it was 77.3%. Besides, the growth in [7] was 40.5%; in [8] it was 43.2%; in assay [9], 26.2%; in [10], 32.2%; in assay [11] it was 53.7%; in assay [12] it was 66.5%. For the same compound, the growth in [13] was 67.1%; in [14], 24.9%; in assay [15] it was 62.6%; in [16], 31%.
As for `COc1cccc(Nc2ncnn3ccc(CN4CC[C@@H](N)[C@H](O)C4)c23)c1`, the growth was 20.1% in assay [1]; 65.7% in [2]; 27.5% in assay [3]; 25.5% in assay [4]; 61% in [5]; -41.4% (active) in assay [6]. The growth in [7] is -19% (active); in assay [8] it was 44.1%; in assay [9] it was 19.4%; in assay [10], -1.78% (active); in assay [11], 75.6%; in assay [12], 88.4%. For the same compound, the growth in assay [13] was 58.8%; in [14], 21.9%; in assay [15] it was 77.1%; in [16], 14.1%.
For the compound `Cn1cc(-c2ncnc3ccc(-c4cnc(Cl)c(NS(C)(=O)=O)c4)cc23)c2ccccc21`, the growth in assay [1] was 15.9%; in assay [2] it was 14.5%; in assay [3], 31%; in [4] it was 12.8%; in assay [5], 15.4%; in assay [6] it was -18.1% (active). In addition, the growth in assay [7] was -24.3% (active); in [8] it was 21.1%; in [9], 20.6%; in assay [10] it was -23.9% (active); in [17] it was 4.5% (active); in assay [11], 7.19% (active). Further, the growth in assay [12] is 21.3%; in assay [14], 20.3%; in assay [15], 17.7%; in assay [16], 25.3%.
On to `FC(F)(F)c1ccc(CNc2ccc(Cc3c[nH]c4ncc(Cl)cc34)cn2)cn1`, for which the growth is 11.1% in assay [1]; 26.3% in [2]; 14.3% in [3]; 30.5% in assay [4]; 30% in [5]; 16% in assay [6]. Moreover, the growth is 41% in assay [7]; 41.6% in assay [8]; 12.6% in assay [9]; -1.92% (active) in assay [10]; 26.3% in assay [17]; 6.37% (active) in assay [11]. Besides, the growth in assay [12] is 19%; in assay [14] it was 15.4%; in [15], 18.1%; in assay [16], 7.06% (active).
With `Cc1cc(Nc2cc(N3CCN(C)CC3)nc(Sc3ccc(NC(=O)C4CC4)cc3)n2)n[nH]1`, the growth in [1] is 16.7%; in assay [2] it was 44.8%; in assay [3], 38.6%; in assay [4] it was 29%; in assay [5], 77%; in assay [6], 27.6%. For the same compound, the growth was 30.7% in assay [7]; 61.5% in [8]; 73.8% in assay [9]; 33.1% in assay [10]; 23.5% in assay [17]; 27.6% in assay [11]. Besides, the growth in [13] was 28.5%; in assay [14], 18.3%; in assay [15] it was 33.9%; in assay [16], 6.38% (active).
Consider `COc1cc2ncnc(Nc3ccc(O)cc3)c2cc1OC`, for which the growth is 27.1% in assay [1]; 97.2% in assay [2]; 70.7% in assay [3]; 59.2% in [4]; 88.1% in assay [5]; 5.29% (active) in [6]. Further, the growth is 38.2% in [7]; 87.4% in [8]; 91.3% in assay [9]; 53.9% in assay [10]; 80% in assay [17]; 91.6% in assay [11]. For the same compound, the growth in [13] is 90.4%; in [14], 75.3%; in assay [15], 100%; in assay [16] it was 89.7%.
On to `Cn1cc(-c2ccc(F)c(C(F)(F)F)c2)nc1C1CCN(c2ncnc3[nH]ncc23)CC1`, for which the growth in assay [1] was 55.4%; in [2], 82.3%; in assay [3], 47.8%; in assay [4], 85.8%; in assay [5] it was 80.4%; in assay [6], 55.5%. In addition, the growth in assay [7] was 55.2%; in assay [8], 89.6%; in assay [9], 61.2%; in [10], 25.8%; in assay [17] it was 43.1%; in [11], 93.3%. Also, the growth in assay [12] was 89.2%; in assay [14] it was 68.9%; in assay [15], 95.5%; in assay [16], 73.5%.
Turning to `CCc1cnn2c(NCc3ccc[n+]([O-])c3)cc(N3CCCC[C@H]3CCO)nc12`, the growth in assay [1] is -17.3% (active); in assay [2], -16.2% (active); in [3], -6.3% (active); in [4], 4.89% (active); in assay [5], -9.21% (active); in [6], -17.8% (active). In addition, the growth was 5.6% (active) in assay [7]; 12.3% in assay [8]; -0.875% (active) in [9]; -16.9% (active) in assay [10]; -15.7% (active) in assay [17]; -35.4% (active) in assay [11]. The growth in assay [13] was 1.85% (active); in [14] it was 1.22% (active); in assay [15] it was -37.3% (active); in assay [16], 1.55% (active).
Regarding `COC1CCC(N2C(=O)CNc3ncc(-c4ccc(C(C)(C)O)nc4)nc32)CC1` (stereo not drawn), the growth was -0.973% (active) in [1]; -2.19% (active) in [2]; 5.09% (active) in assay [3]; 9.72% (active) in assay [4]; -7.38% (active) in [5]; -27.6% (active) in assay [6]. Further, the growth is -2.9% (active) in assay [7]; 8.66% (active) in [8]; 3.73% (active) in assay [9]; -24% (active) in assay [10]; -8.77% (active) in assay [17]; -27.9% (active) in [11]. For the same compound, the growth in [12] is 12%; in assay [13] it was 3.23% (active); in assay [16] it was 7.39% (active).
Take `O=c1sn(-c2cccc3ccccc23)c(=O)n1Cc1ccccc1`: the growth is 38.7% in assay [1]; 76.8% in [2]; 94.4% in [3]; 112% in assay [4]; 107% in [5]; 83% in [6]. In addition, the growth is 98.2% in assay [7]; 99.4% in [8]; 107% in [9]; 91.5% in assay [10]; 110% in [17]; 104% in assay [11]. Besides, the growth in [12] is 110%; in assay [14] it was 88.1%; in assay [15], 110%; in assay [16] it was 104%.
In the case of `CCN(CCCOc1ccc2c(Nc3cc(CC(=O)Nc4cccc(F)c4)[nH]n3)ncnc2c1)CCOP(=O)(O)O`, the growth in [1] is 36.3%; in assay [2] it was 91.5%; in [3], 70.2%; in assay [4], 59.3%; in [5], 79.9%; in assay [6], 77.1%. Besides, the growth in assay [7] was 62.4%; in [8], 78.2%; in assay [9], 98.3%; in assay [10] it was 73.6%; in assay [11] it was 69.2%; in assay [12], 35.8%. The growth in assay [13] was 46.6%; in assay [14], 47.5%; in assay [15], 61.4%; in [16], 21.4%.
For `O=C(c1c(F)ccc(NS(=O)(=O)N2CC[C@@H](F)C2)c1F)c1c[nH]c2ncc(-c3cnc(C4CC4)nc3)cc12`, the growth in [1] is 21.6%; in assay [2] it was 36.3%; in assay [3], 31.7%; in [4] it was 58.3%; in [5], 64.2%; in assay [6], 3.3% (active). For the same compound, the growth is 17% in assay [7]; 69.4% in assay [8]; 102% in assay [9]; 9.33% (active) in [10]; 61.6% in assay [17]; 16.8% in assay [11]. For the same compound, the growth in assay [12] is 66.6%; in assay [13], 61.3%; in assay [16] it was 54.4%.
For the compound `CNC(=O)c1cc(COc2nnc(Nc3ccc(Cl)cc3)c3ccoc23)ccn1`, the growth is 61.3% in assay [1]; 89.9% in assay [2]; 14.3% in assay [3]; 23.5% in assay [4]; -38.4% (active) in [5]; -60.8% (active) in assay [6]. Further, the growth in [7] is 24.7%; in assay [8] it was 46.6%; in [9], 15.2%; in [10] it was 15.2%; in assay [17] it was 29.8%; in assay [11], 73.2%. Also, the growth in assay [12] is 108%; in assay [14], 35.5%; in [15], 94.3%; in assay [16], 53.8%.
Consider `O=C(N/N=C/c1ccc(Cl)cc1)c1cc(-c2cc3ccccc3o2)nn1-c1ccccc1`, for which the growth in assay [1] was 87.9%; in [2] it was 47.6%; in [3], 93.7%; in assay [4], 101%; in assay [5], 87.3%; in [6], 94%. For the same compound, the growth in [7] is 65.9%; in [8], 106%; in [9], 93.4%; in assay [10], 85.6%; in [11], 103%; in assay [12], 101%. The growth in assay [13] is 85.6%; in assay [14], 92.3%.
Turning to `Cc1cc(-c2cc(OC(=O)c3ccccc3)ccc2Cl)cc2nnc(Nc3ccc(OCCN4CCCC4)cc3)nc12`, the growth in assay [1] is 0.433% (active); in [2], 74.4%; in [3], 68.6%; in [4], 81%; in [5], -40.5% (active); in assay [6], 52.6%. Further, the growth in [7] is 69.4%; in assay [8] it was 86.3%; in assay [9], 110%; in assay [10], 91.8%; in [11], -70.6% (active); in assay [12], 105%. In addition, the growth in assay [13] was 3.92% (active); in assay [14], 55.5%; in assay [15], 109%; in assay [16], 90.5%.
Regarding `CC(=O)Nc1cccc(-n2c(=O)n(C3CC3)c(=O)c3c(Nc4ccc(I)cc4F)n(C)c(=O)c(C)c32)c1`, the growth was 46.4% in assay [1]; 45.5% in assay [2]; 39% in assay [3]; 6.47% (active) in assay [4]; 37% in assay [5]; 11.3% in assay [6]. Also, the growth is 16.9% in [7]; 85.5% in assay [8]; 46.6% in [9]; 51.3% in [10]; 27.7% in [11]; 19% in assay [12]. Further, the growth was 80.8% in assay [13], 10.6% in [14], -26.9% (active) in assay [15] and 23% in [16].

(Values after PubChem BioAssay (NCI).)
